From PubChem BioAssay (NCATS)
“And” between values parts separate entries of the source, which are not always exact repeats. Equal values may be shown once. Results filed as inconclusive are left out. Values without a mark were called inactive. The source made the active and inactive calls. Calls come from the whole dose curve.

Legend:
[1] = target: Bile acid receptor (Homo sapiens) (UniProt Q96RI1); experiment: qHTS assay for small molecule agonists of farnesoid X receptor signaling (AID 588527); details: HEK293T FXR-UAS-bla, beta-lactamase ratio, 16 h; activation: hits give high values;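 note: series mostly up to about 77 µM; 0% = vehicle basal and 100% = reference agonist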
Chain of Bile acid receptor (Homo sapiens) (Q96RI1 whole entry, looked up): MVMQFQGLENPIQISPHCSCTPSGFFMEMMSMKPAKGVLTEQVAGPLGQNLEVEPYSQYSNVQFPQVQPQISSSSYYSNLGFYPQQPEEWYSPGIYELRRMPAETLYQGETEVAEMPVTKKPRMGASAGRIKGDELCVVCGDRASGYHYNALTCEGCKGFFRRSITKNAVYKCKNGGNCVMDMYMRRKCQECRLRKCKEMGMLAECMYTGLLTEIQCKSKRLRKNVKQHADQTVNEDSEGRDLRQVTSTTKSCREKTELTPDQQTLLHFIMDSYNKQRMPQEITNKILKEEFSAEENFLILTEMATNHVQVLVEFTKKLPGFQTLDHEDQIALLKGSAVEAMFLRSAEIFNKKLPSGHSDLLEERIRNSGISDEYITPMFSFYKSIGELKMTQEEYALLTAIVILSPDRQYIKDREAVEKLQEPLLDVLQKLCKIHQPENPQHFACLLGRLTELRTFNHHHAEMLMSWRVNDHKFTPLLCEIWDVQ
Summary of the method: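 FXR-UAS-bla HEK293T, 10% dialyzed FBS; cpds up to 92 uM titration, 16 h 37 C; CCF4 dye 2 h RT; fluorescence. Normalized to chenodeoxycholic acid 100 uM (100%) and DMSO (0%); Hill fit gives EC50, efficacy.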

[2] = target: Peroxisome proliferator-activated receptor delta (Homo sapiens) (UniProt Q03181); experiment: qHTS assay for small molecule agonists of peroxisome proliferator-activated receptor delta signaling (AID 588534);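 note: 0% = DMSO basal wells and 100% = positive control agonist at 10 µM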
Chain of Peroxisome proliferator-activated receptor delta (Homo sapiens) (Q03181 whole entry, looked up): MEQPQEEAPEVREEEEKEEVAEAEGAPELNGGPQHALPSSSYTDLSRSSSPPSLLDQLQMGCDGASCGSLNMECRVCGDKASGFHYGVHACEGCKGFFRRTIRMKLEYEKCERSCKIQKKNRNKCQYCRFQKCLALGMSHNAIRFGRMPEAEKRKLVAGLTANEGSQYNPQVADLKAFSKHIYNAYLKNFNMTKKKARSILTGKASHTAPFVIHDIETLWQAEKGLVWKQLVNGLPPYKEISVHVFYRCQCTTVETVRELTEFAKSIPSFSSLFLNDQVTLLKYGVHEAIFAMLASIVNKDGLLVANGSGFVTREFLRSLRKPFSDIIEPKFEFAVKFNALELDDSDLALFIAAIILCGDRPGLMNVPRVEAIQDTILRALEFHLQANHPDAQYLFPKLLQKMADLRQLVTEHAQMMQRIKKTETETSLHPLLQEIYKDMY
Summary of the method: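 Reporter cells were plated and held 5 hrs at 37 C before compounds were added. After 18 hrs at 37 C, CCF4 dye was loaded for 2 hrs at RT and fluorescence measured.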

Row | Structure (SMILES) | activation [1] | outcome [2]
1 | CC(=O)CC(=O)Nc1ccc(C)cc1C | 0.192% | inactive
2 | Cc1ccc2oc(=O)ccc2c1 | 0.64% and 1.95% | inactive
3 | CO[Si](CCCOCC1CO1)(OC)OC (stereo not drawn) | -0.427% | inactive
4 | CCCCOCCOCCOCCCC | -0.244% | inactive
5 | IC(I)I | 0.284% and 0.834% | inactive
6 | Cc1c(C(=O)O)cccc1[N+](=O)[O-] | -2.92% | inactive
7 | O=CNc1ccccc1 | -1.29% | inactive
8 | C/C(Cl)=C/CCl | 0.345% | inactive
9 | CC(=O)CC(C)C | -0.151% | inactive
10 | C=C1C[C@]23C[C@@]1(O)CC[C@H]2[C@@]12C=C[C@H](O)[C@@](C)(C(=O)O1)[C@H]2[C@@H]3C(=O)O | 0.442% | inactive
11 | Cc1ccc(C)o1 | 1.14% | inactive
12 | CCC(C)OC(=O)N1CCCCC1CCO (stereo not drawn) | 1.43% | inactive
13 | CCC(C)(C)OC | 0.74% | inactive
14 | CCCCCCCC[Si](Cl)(Cl)Cl | 0.799% | inactive
15 | CC(=O)N(CCN(C(C)=O)C(C)=O)C(C)=O | 1.43% | inactive
16 | COc1cccc2sc(N)nc12 | -1.11% | inactive
17 | NC=O | -0.541% | inactive
18 | C=C(C)C(=O)OCCCCCCCCCCCCCCCC | -3.87% | inactive
19 | O=C(O)c1ccc(Cl)cc1Cl | -2.47% | inactive
20 | CCCCCCOCCOCCO | -1.2% | inactive

Row | Structure (SMILES) | activation [1] | outcome [2]
21 | O=C1C=CCCC1 | -1.48% | inactive
22 | Nc1nc(-c2ccccc2)cs1 | 2.42% | inactive
23 | CCCC[O][Al]([O]CCCC)[O]CCCC | 1.48% | inactive
24 | C=Cc1ccccc1Cl | 0.519% | inactive
25 | C=Cc1ccccc1Br | 2.37% | inactive
26 | CN(C)c1nc(=O)n(C2CCC(O)CC2)c(=O)n1C (stereo not drawn) | 2.83% | inactive
27 | CCC(=O)C1C(=O)CC(C(=O)O)CC1=O (stereo not drawn) | -1.69% | inactive
28 | Cc1ccc(S(N)(=O)=O)cc1 | 0.771% and -1.64% | inactive
29 | O=C(O)c1ccc(Cl)c(Cl)c1 | -2.87% | inactive
30 | CC(C)(C)c1cccc(C(C)(C)C)c1O | -3.57% | inactive
31 | O=[N+]([O-])c1ccc(CCO)cc1 | -0.12% | inactive
32 | CCCCC(CC)COC(=O)c1ccc(C(=O)OCC(CC)CCCC)cc1 (stereo not drawn) | 2.72% | inactive
33 | O=c1[nH]c(=O)c2[nH]cnc2[nH]1 | -9.18% | inactive
34 | c1ccc2[nH]cnc2c1 | -1.83% | inactive
35 | Cc1ccc(N)c(S(=O)(=O)O)c1 | 4.47% | inactive
36 | CC#N | -1.26% | inactive
37 | FC(F)(F)c1cccc(Cl)c1 | -1.67% | inactive
38 | CC1=C(/C=C/C(C)=C/C=C/C(C)=C/C=O)C(C)(C)CCC1 | 23.6% | inactive
39 | CC(=O)OC(C)C | -1.76% | inactive
